Several values for one entry are separate records, joined by “and”; a condition that tells them apart may be missing. Identical values can stand only once. The source holds several records for some structures; these can differ, active in one and inactive in another. Activity calls are given as the source filed them. How the source made its calls: active means hit-call score of the fitted dose curve at least 0.9, where 1 is the maximum; inactive means score below 0.9.
What was measured:
[1] = target: Bile acid receptor (Homo sapiens) (UniProt Q96RI1); assay: ATG_IR1_CIS: Attagene CIS-FACTORIAL HepG2 Assay for human Nuclear Receptor Subfamily 1 Group H Member 4 (NR1H4), IR1 submotif (AID 2282946); conditions: IR1 reporter transcription, actives raise or lower the signal
Bile acid receptor (Homo sapiens), sequence (Q96RI1 whole entry, looked up): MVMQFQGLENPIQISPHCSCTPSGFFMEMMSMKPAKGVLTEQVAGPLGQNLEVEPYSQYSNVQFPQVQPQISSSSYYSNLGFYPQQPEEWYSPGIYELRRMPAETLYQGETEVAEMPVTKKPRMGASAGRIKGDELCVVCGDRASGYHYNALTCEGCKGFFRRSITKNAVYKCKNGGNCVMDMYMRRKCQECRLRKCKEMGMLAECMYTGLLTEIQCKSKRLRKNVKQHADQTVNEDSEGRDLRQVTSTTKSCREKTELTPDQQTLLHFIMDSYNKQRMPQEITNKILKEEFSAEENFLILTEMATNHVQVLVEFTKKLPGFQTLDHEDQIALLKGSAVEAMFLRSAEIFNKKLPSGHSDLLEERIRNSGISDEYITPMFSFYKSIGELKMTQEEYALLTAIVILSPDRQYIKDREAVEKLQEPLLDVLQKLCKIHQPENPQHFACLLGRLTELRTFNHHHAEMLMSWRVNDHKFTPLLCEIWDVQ
How it was run: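 Readout: reporter transcript levels by RT-PCR with fluorescent capillary electrophoresis, from HepG2 cells transiently transfected with multiplexed cis-regulated reporters and dosed 24 h. Gain- or loss-of-signal fitted versus DMSO negative control.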

[2] = ATG_GRE_CIS: Attagene CIS-FACTORIAL HepG2 Assay for human Glucocorticoid Response Elements (GRE) (AID 2282947); conditions: HepG2 GRE cis-reporter, Attagene multiplex mRNA; actives raise or lower the signal
How it was run: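 HepG2, transient cis-reporter transfection, 24 h. Reporter mRNA: RT-PCR then CE, fluorescence. Fit both directions vs DMSO.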

[3] = ATG_ISRE_CIS: Attagene CIS-FACTORIAL HepG2 Assay for human Interferon Regulatory Factor 1 (IRF1) binding to an Interferon-Stimulated Response Element (ISRE) (AID 2282948); conditions: HepG2 ISRE cis-reporter (Attagene), mRNA transcription readout; actives raise or lower the signal
How it was run: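 Read-out: fluorescent RT-PCR products resolved by capillary electrophoresis, reporting endogenous transcription factor activity via ISRE-driven reporter mRNA in transfected HepG2 cells dosed for 24 h; gain or loss fitted relative to DMSO.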

[4] = ATG_M_32_CIS: Attagene CIS-FACTORIAL HepG2 Assay for M32 Transcription Factor (Internal Marker) (AID 2282949); conditions: HepG2 Attagene cis-factorial M32 reporter, mRNA; actives raise or lower the signal;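 further: background control marker of the multiplexed CIS panel rather than a real target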
How it was run: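 Transient MRTU transfection of HepG2; 24 h compound treatment; TriZol RNA, oligo(dT) RT, reporter PCR, 6-FAM primer extension, HpaI cut, CE. Gain/loss of signal vs DMSO.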

[5] = ATG_M_06_CIS: Attagene CIS-FACTORIAL HepG2 Assay for M06 Transcription Factor (Internal Marker) (AID 2282950); conditions: HepG2 Attagene CIS-FACTORIAL M06 internal marker reporter; actives raise or lower the signal
How it was run: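 Serves as a background control readout. Transfected HepG2 exposed to compounds for 24 h, then reporter transcripts quantified by fluorescent RT-PCR and capillary electrophoresis. Both directions fitted against DMSO baseline.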

[6] = target: Hypoxia-inducible factor 1-alpha (Homo sapiens) (UniProt Q16665); assay: ATG_HIF1a_CIS: Attagene CIS-FACTORIAL HepG2 Assay for human Hypoxia Inducible Factor 1 (HIF1A) (AID 2282951); conditions: HepG2 Attagene cis-factorial HIF1a reporter transcription; actives raise or lower the signal
Hypoxia-inducible factor 1-alpha (Homo sapiens), sequence (Q16665 whole entry, looked up): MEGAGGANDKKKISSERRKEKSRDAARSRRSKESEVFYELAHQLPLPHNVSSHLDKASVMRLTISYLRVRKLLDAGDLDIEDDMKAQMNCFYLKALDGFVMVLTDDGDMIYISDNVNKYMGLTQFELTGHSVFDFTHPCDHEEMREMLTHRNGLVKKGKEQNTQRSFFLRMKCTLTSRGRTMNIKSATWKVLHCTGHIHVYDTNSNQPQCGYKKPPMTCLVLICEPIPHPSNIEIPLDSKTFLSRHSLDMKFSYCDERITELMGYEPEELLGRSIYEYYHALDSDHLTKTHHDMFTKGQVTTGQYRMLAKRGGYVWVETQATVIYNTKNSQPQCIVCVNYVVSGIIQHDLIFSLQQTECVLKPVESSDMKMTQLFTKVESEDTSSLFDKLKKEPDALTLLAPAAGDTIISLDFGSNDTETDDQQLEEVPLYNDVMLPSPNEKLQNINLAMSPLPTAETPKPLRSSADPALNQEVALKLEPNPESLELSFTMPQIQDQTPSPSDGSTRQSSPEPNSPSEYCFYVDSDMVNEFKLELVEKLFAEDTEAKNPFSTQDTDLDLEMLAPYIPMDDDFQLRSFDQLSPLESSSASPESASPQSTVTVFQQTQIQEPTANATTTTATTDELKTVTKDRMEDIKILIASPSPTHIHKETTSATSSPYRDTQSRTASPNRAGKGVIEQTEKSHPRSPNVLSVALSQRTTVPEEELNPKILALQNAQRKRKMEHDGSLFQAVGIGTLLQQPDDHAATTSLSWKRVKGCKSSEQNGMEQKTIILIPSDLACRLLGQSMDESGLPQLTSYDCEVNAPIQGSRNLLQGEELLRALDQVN
How it was run: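 Measures endogenous transcription-factor activity through cis-regulated reporter mRNA in HepG2. Cells dosed 24 h; transcripts quantified by RT-PCR with 6-FAM-labelled products separated by capillary electrophoresis; DMSO serves as negative control.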

[7] = target: Hepatocyte nuclear factor 6 (Homo sapiens) (UniProt Q9UBC0); assay: ATG_HNF6_CIS: Attagene CIS-FACTORIAL HepG2 Assay for human Hepatocyte Nuclear Factor 6 (HNF6) (AID 2282952); conditions: HepG2 Attagene cis-factorial HNF6 reporter transcription; actives raise or lower the signal
Hepatocyte nuclear factor 6 (Homo sapiens), sequence (Q9UBC0 whole entry, looked up, the tested form may be a part): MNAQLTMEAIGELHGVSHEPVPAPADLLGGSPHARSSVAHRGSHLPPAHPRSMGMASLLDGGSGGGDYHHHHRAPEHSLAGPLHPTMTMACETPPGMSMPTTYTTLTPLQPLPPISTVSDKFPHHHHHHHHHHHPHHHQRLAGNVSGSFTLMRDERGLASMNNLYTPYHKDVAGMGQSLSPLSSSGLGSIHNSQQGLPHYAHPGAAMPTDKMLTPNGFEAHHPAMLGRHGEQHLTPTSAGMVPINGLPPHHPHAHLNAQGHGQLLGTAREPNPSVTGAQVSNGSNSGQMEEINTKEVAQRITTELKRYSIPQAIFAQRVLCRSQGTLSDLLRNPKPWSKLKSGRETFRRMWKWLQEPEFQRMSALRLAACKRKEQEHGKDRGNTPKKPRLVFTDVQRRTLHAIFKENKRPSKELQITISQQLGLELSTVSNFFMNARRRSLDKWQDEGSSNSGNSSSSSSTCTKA
How it was run: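 Twenty-four-hour chemical treatment of reporter-transfected HepG2 cells precedes RNA isolation, DNase-treated reverse transcription and PCR of reporter sequences. Labelled fragments are sized by capillary electrophoresis and fitted bidirectionally versus DMSO.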

[8] = target: Heat shock factor protein 1 (Homo sapiens) (UniProt Q00613); assay: ATG_HSE_CIS: Attagene CIS-FACTORIAL HepG2 Assay for human Heat Shock Transcription Factor 1 (HSE) (AID 2282953); conditions: HepG2 HSE cis-reporter, Attagene RNA transcription; actives raise or lower the signal
Heat shock factor protein 1 (Homo sapiens), sequence (Q00613 whole entry, looked up): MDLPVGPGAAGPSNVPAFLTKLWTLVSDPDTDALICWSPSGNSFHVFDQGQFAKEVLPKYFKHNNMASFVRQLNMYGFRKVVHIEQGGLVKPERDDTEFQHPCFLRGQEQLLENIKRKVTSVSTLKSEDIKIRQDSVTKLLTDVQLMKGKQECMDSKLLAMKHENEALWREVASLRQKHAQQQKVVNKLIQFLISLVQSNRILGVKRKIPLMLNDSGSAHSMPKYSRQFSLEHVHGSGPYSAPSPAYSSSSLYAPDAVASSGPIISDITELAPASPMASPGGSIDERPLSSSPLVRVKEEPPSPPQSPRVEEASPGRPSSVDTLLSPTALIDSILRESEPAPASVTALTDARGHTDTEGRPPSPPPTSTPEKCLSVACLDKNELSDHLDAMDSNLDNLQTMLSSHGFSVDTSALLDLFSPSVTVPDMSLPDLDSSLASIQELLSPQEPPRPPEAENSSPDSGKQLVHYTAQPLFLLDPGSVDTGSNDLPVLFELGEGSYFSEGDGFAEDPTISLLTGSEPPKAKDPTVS
How it was run: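 Endogenous transcription factor activity in transiently transfected HepG2, read as reporter mRNA by RT-PCR with fluorescent capillary electrophoresis after 24 h. Gain or loss of signal fitted versus DMSO baseline.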

[9] = ATG_MRE_CIS: Attagene CIS-FACTORIAL HepG2 Assay for human Metal Responsive Element (MRE) (AID 2282954); conditions: HepG2 MRE cis-reporter transcription, Attagene multiplex; actives raise or lower the signal
How it was run: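 Readout: capillary electrophoresis of 6-FAM-labelled, HpaI-digested RT-PCR reporter products. System: HepG2 cells carrying transient multiplexed cis reporters, dosed 24 h. Analysis: bidirectional fit, DMSO baseline.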

[10] = ATG_PBREM_CIS: Attagene CIS-FACTORIAL HepG2 Assay for human Phenobarbital-responsive Enhancer Module (PBREM) (AID 2282955); conditions: HepG2 PBREM cis-reporter, Attagene multiplexed transcription; actives raise or lower the signal
How it was run: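 Fluorescence of labelled reporter cDNA fragments, resolved by capillary electrophoresis, gives mRNA induction in transfected HepG2 cells treated for 24 h; DMSO serves as negative control and baseline.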

[11] = target: Paired box protein Pax-6 (Homo sapiens) (UniProt P26367); assay: ATG_Pax6_CIS: Attagene CIS-FACTORIAL HepG2 Assay for human Paired Box 6 (PAX6) (AID 2282956); conditions: HepG2 CIS-FACTORIAL PAX6 reporter transcription, RNA readout; actives raise or lower the signal
Paired box protein Pax-6 (Homo sapiens), sequence (P26367 whole entry, looked up): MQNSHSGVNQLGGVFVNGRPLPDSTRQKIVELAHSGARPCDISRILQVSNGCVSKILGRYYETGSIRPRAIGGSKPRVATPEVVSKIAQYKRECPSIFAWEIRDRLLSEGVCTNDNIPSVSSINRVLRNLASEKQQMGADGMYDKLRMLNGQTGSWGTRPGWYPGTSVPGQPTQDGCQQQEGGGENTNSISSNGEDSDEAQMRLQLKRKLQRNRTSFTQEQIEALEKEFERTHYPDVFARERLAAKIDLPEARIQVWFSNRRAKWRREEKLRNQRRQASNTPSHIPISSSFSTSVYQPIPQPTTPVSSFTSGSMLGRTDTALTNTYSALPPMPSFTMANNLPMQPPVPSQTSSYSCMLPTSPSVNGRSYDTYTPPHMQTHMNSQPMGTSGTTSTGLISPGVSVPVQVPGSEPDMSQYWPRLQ
How it was run: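 Readout: reporter transcript fluorescence after RT-PCR and capillary electrophoresis. Cells: HepG2, transiently transfected with cis-regulated MRTUs. Exposure 24 h. Gain or loss of signal fitted bidirectionally relative to DMSO.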

[12] = ATG_PXRE_CIS: Attagene CIS-FACTORIAL HepG2 Assay for human Pregnane X Receptor Element (PXRE) (AID 2282957); conditions: HepG2 Attagene CIS-FACTORIAL PXRE reporter, mRNA; actives raise or lower the signal
How it was run: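 Bidirectional activity, baselined to DMSO, derived from reporter mRNA fluorescence (RT-PCR plus capillary electrophoresis) in HepG2 cells bearing cis-promoter reporter units, 24 h exposure.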

[13] = ATG_PPRE_CIS: Attagene CIS-FACTORIAL HepG2 Assay for human Peroxisome Proliferator-activated Response Element (PPRE) (AID 2282958); conditions: HepG2 PPRE cis-element reporter, Attagene transcription factor profiling; actives raise or lower the signal
How it was run: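 Cells are first transfected transiently with the multiplexed reporter library, then dosed for 24 h. Total RNA is reverse-transcribed, amplified, fluorescently end-labeled and HpaI-cut before capillary electrophoresis; activity is fitted bidirectionally against DMSO controls.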

[14] = ATG_RORE_CIS: Attagene CIS-FACTORIAL HepG2 Assay for human RAR-related Orphan Receptor Element (RORE) (AID 2282959); conditions: HepG2 Attagene cis-factorial RORE reporter, mRNA; actives raise or lower the signal
How it was run: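 Cells were HepG2 carrying transfected cis-regulated reporter constructs, dosed for 24 hours. Total RNA was reverse-transcribed and reporter cDNA amplified, fluorescently labeled and sized by capillary electrophoresis. Activity was fitted bidirectionally relative to DMSO.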

[15] = ATG_Sox_CIS: Attagene CIS-FACTORIAL HepG2 Assay for human SRY-box transcription factor (SOX) (AID 2282960); conditions: HepG2 Attagene cis-factorial SOX reporter, mRNA; actives raise or lower the signal
How it was run: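 Transient MRTU transfection of HepG2; 24 h compound incubation; TriZol RNA, oligo(dT) RT, PCR, 6-FAM primer extension, HpaI cut, CE. Bidirectional fit, DMSO = baseline.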

[16] = target: Transcription factor Sp1 (Homo sapiens) (UniProt P08047); assay: ATG_Sp1_CIS: Attagene CIS-FACTORIAL HepG2 Assay for human Specificity Protein 1 (Sp1) (AID 2282961); conditions: HepG2 Sp1 cis-reporter transcription, actives raise or lower the signal
Transcription factor Sp1 (Homo sapiens), sequence (P08047 whole entry, looked up): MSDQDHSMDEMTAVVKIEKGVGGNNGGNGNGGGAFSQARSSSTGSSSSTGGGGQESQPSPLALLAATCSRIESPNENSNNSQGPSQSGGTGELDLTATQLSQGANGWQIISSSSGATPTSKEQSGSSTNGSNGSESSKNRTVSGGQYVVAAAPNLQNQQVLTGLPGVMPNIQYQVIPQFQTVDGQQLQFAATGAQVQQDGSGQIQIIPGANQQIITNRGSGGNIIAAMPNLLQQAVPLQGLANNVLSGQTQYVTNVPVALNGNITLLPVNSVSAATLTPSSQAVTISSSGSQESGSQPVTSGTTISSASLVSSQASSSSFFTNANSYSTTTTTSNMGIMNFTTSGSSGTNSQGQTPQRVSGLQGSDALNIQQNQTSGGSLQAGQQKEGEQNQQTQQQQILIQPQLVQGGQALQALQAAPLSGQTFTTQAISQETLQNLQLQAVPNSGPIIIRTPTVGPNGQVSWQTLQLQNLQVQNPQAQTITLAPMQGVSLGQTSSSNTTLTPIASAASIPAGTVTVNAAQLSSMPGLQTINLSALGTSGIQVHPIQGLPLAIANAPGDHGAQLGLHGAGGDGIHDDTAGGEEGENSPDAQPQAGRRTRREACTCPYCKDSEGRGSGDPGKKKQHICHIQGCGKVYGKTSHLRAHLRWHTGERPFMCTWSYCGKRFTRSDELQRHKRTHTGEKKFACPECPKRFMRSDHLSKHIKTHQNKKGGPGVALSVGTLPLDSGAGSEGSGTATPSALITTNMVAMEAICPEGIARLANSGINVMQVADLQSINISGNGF
How it was run: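 Endogenous Sp1 activity was gauged in human liver HepG2 cells bearing transfected reporter units under a cis-regulating promoter. After 24 h dosing, reporter mRNA was quantified by RT-PCR with capillary electrophoresis, and activity fitted bidirectionally versus DMSO.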

[17] = target: Signal transducer and activator of transcription 3 (Homo sapiens) (UniProt P40763); assay: ATG_STAT3_CIS: Attagene CIS-FACTORIAL HepG2 Assay for human Signal Transducer and Activator of Transcription 3 (STAT3) (AID 2282963); conditions: HepG2, Attagene cis-factorial STAT3 reporter transcription; actives raise or lower the signal
Signal transducer and activator of transcription 3 (Homo sapiens), sequence (P40763 whole entry, looked up): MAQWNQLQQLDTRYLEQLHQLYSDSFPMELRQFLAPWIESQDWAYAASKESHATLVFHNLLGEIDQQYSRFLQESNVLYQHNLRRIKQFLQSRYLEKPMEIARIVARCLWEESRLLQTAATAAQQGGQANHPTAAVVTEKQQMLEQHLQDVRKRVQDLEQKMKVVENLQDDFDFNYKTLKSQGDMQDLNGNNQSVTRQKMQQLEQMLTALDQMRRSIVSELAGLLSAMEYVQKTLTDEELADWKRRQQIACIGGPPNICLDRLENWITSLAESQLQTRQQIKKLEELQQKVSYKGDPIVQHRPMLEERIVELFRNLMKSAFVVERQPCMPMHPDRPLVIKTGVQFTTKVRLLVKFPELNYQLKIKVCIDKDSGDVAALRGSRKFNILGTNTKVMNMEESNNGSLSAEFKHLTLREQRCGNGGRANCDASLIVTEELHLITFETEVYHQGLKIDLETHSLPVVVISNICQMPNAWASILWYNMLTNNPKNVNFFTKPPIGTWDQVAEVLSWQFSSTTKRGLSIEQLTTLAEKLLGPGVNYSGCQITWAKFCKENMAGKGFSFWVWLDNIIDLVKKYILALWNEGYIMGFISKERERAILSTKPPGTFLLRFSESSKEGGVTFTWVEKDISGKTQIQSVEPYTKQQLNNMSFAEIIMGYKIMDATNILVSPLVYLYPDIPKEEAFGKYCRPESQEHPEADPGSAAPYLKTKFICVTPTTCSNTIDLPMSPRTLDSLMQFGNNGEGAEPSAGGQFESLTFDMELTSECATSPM
How it was run: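 Uses human liver HepG2 transiently carrying cis-regulated reporter transcription units. Following 24 h dosing, reporter mRNA induction was detected by RT-PCR and capillary electrophoresis, analysed bidirectionally versus DMSO.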

[18] = ATG_TA_CIS: Attagene CIS-FACTORIAL HepG2 Assay for human TA Basal Promoter (AID 2282964); conditions: HepG2 Attagene CIS-factorial TA basal promoter reporter; actives raise or lower the signal
How it was run: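 Background-control readout: TA basal promoter reporter mRNA, fitted in both directions relative to DMSO. Measured by RT-PCR and capillary electrophoresis 24 hours after treating HepG2 human liver cells transiently carrying multiplexed cis-regulated reporter constructs.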

[19] = ATG_TCF_b_cat_CIS: Attagene CIS-FACTORIAL HepG2 Assay for human T-Cell-Factor with beta-catenin (TCF/b-cat) (AID 2282965); conditions: HepG2 TCF/beta-catenin cis-reporter transcription, actives raise or lower the signal
How it was run: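 Using capillary electrophoresis as the read-out, labelled reporter cDNA fragments from transiently transfected HepG2 were sized and quantified. Exposure lasted 24 hours; activity in either direction was referenced to DMSO.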

[20] = ATG_SREBP_CIS: Attagene CIS-FACTORIAL HepG2 Assay for human Sterol Regulatory Element Binding (SREBP) (AID 2282962); conditions: HepG2 Attagene cis-factorial SREBP reporter, mRNA; actives raise or lower the signal
How it was run: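 Readout: fluorescent reporter-transcript peaks resolved by capillary electrophoresis after RT-PCR. Cells were human HepG2 carrying transfected cis-promoter reporter constructs, dosed for 24 h. Gain or loss of signal was fitted against DMSO controls.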

Measured: AC50

CCCCCCCCCC[N+](C)(C)CCCCCCCCCC
active: [1] 5.11 µM | [2] 8.55 µM | [3] 24.9 µM | [9] 4.45 µM | [11] 7.61 µM | [13] 185 µM | [14] 19.8 µM | [16] 190 µM | [19] 11 µM
not listed: [20]
inactive: all other assays above

CCC(C)(c1ccc(O)cc1)c1ccc(O)cc1
active: [1] 43 µM and 33.4 µM and 54.5 µM | [3] 45.6 µM and 50.3 µM and 33.4 µM | [6] 75.9 nM and 26.2 µM | [7] 51.8 µM | [11] 52.8 µM and 62.6 µM and 24.6 µM | [12] 1.13 µM [middle of 4 runs] | [14] 59.1 µM and 21.5 µM | [16] 24.4 µM | [20] 33.4 µM and 41.5 µM and 13.9 µM | [18] 60.7 µM | [19] 39.7 µM and 49.7 µM and 47.8 µM
inactive: [1] | [3] | [4] | [5] | [6] | [7] | [11] | [14] | [15] | [16] | [17] | [18] | [19]

c1cc2ccc3cccc4ccc(c1)c2c34
active: [12] 8.77 µM
not listed: [20]
inactive: all other assays above

c1ccc(-c2ccccc2)cc1
active: [3] 110 µM
not listed: [10] | [20]
inactive: all other assays above

CN(C)c1nc(=O)n(C2CCCCC2)c(=O)n1C
active: [12] 50 µM
not listed: [2] | [10] | [20]
inactive: all other assays above

CO/C=C(/C(=O)OC)c1ccccc1COc1cccc(C(F)(F)F)n1
active: [1] 26.4 µM | [9] 44.3 µM | [11] 31.9 µM | [12] 3.54 µM | [13] 37.3 µM | [14] 23 µM | [20] 4.44 µM | [19] 26.4 µM
not listed: [2] | [10]
inactive: all other assays above

Clc1ccc(C(Cl)(Cl)Cl)cc1
not listed: [10] | [13] | [20]
inactive: all other assays above

Oc1ccc(Cl)cc1Cl
active: [12] 64.5 µM
not listed: [20]
inactive: all other assays above

Clc1ccc(C(c2ccccc2Cl)C(Cl)(Cl)Cl)cc1 (configuration not stated)
active: [3] 70.5 µM and 82.3 µM | [6] 18.4 µM | [8] 50.7 µM and 94.6 µM | [9] 70.5 µM and 36.9 µM | [11] 70.5 µM | [12] 3.54 µM [middle of 4 runs] | [16] 70.5 µM | [20] 93.9 µM | [18] 45.3 µM
inactive: [2] | [3] | [4] | [5] | [6] | [7] | [8] | [9] | [11] | [13] | [14] | [15] | [16] | [20] | [17] | [18] | [19]
